# Test results as given in the supplement of paper PMC8253809.
# Where “and” joins values, the source holds several entries; their conditions need not be identical. Equal entries are not always repeated.
# Assays:
# Assay in all cases: growth inhibition (% activity, log2 RLU normalised to DMSO / staurosporine); higher = more growth inhibition
# Conditions in all cases: 33 µM
# DIPGX29 = tested on: DIPGX29 (H3.3 K27M diffuse intrinsic pontine glioma line)
# Summary of the method: (§1)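 Cells (pHGG lines and H9-derived neural stem cells) were plated on Geltrex-coated 384-well plates and exposed to approved drugs at a single final concentration of about 33 μM, in triplicate, for 7 days at 37 °C, 5% CO2. Log2-transformed CellTiter-Glo luminescence was normalised per plate to % activity between solvent and positive control wells, and the growth-inhibition value is the median over replicates.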
# DIPGX37 = tested on: DIPGX37 (H3.3 K27M diffuse intrinsic pontine glioma line)
# Summary of the method: as §1
# DIPGX7 = tested on: DIPGX7 (H3.3 K27M diffuse intrinsic pontine glioma line)
# Summary of the method: as §1
# DIPGX9 = tested on: DIPGX9 (diffuse intrinsic pontine glioma line)
# Summary of the method: as §1
# HGGX39 = tested on: HGGX39 (paediatric high-grade glioma line)
# Summary of the method: as §1
# HGGX6 = tested on: HGGX6 (H3.3 G34R paediatric high-grade glioma line)
# Summary of the method: as §1
# HNSC = tested on: HNSC
# Summary of the method: as §1
# SUDIPGIV = tested on: SUDIPGIV (diffuse intrinsic pontine glioma line)
# Summary of the method: as §1
# SUDIPGVI = tested on: SUDIPGVI (diffuse intrinsic pontine glioma line)
# Summary of the method: as §1
# SUDIPGXIII = tested on: SUDIPGXIII (diffuse intrinsic pontine glioma line)
# Summary of the method: as §1
SMILES,growth inhibition (DIPGX29),growth inhibition (DIPGX37),growth inhibition (DIPGX7),growth inhibition (DIPGX9),growth inhibition (HGGX39),growth inhibition (HGGX6),growth inhibition (HNSC),growth inhibition (SUDIPGIV),growth inhibition (SUDIPGVI),growth inhibition (SUDIPGXIII)
Nc1nc(Cl)nc2c1ncn2[C@H]1C[C@H](O)[C@@H](CO)O1,18.6%,8.52%,14.4%,39.6%,16.4%,14.2%,55.2%,41.7%,5.86%,17%
CCOC(=O)C1=C[C@]2(CC)CCCN3CCc4c(n1c1ccccc41)[C@@H]32,-2.05%,0.343%,1.55%,0.728%,0.726%,-1.58%,34.5%,1.95%,0.167%,3.3%
C[C@]12C=CC(=O)C=C1CC[C@@H]1[C@@H]2[C@@H](O)C[C@@]2(C)[C@H]1CC[C@]2(O)C(=O)CO,0.548%,0.082%,-0.697%,2.79%,1.22%,-0.621%,1.3%,-0.906%,1.51%,0.983%
CN1CCN(c2c(F)cc3c(=O)c(C(=O)O)cn(CCF)c3c2F)CC1,1.06%,4.17%,2.04%,2.14%,2.42%,-0.149%,5.69%,2.18%,2.45%,-2.39%
COC(=O)C1=C(C)NC(C)=C(C(=O)OCCN(C)Cc2ccccc2)C1c1cccc([N+](=O)[O-])c1 (stereo not given),1.83%,4.39%,2.64%,2.12%,6.81%,0.277%,13%,3.58%,-1.74%,2.92%
CCC(C)(C)c1ccc(CC(C)CN2C[C@@H](C)O[C@@H](C)C2)cc1 (stereo not given in full),9.06%,6.3%,36.9%,0.0137%,15.3%,11.1%,8.57%,11.7%,-11.5%,-7.54%
C#CC1(O)CC[C@H]2[C@@H]3CCC4=CC(=O)CC[C@@H]4[C@H]3CC[C@@]21CC (stereo not given in full),-0.0424%,0.475%,-1.66%,0.691%,0.0435%,0.889%,-0.272%,-0.687%,1.24%,1.03%
COc1ccccc1OCC(O)CO (stereo not given),-3.06%,-1.42%,-2.23%,-0.66%,-1.85%,-0.626%,-6.5%,-1.52%,-1.52%,1.23%
N[C@@H]1CONC1=O,1.31%,-0.333%,0.738%,1.4%,0.732%,0.485%,-0.391%,-1.17%,1.19%,1.03%
COC(=O)CCc1ccc(OCC(O)CNC(C)C)cc1 (stereo not given),0.107%,1.63%,0.0919%,0.526%,0.823%,1.03%,-0.617%,-1.21%,1.48%,0.0941%
COC(=O)C1=CO[C@@H](O)[C@@H]2C(CO)=CC[C@H]12,-0.243%,2.53%,-0.199%,2.66%,-0.158%,2.23%,-1.1%,-0.3%,-0.83%,1.32%
CNC(=O)c1ccccc1Sc1ccc2c(/C=C/c3ccccn3)n[nH]c2c1,12.6%,6.36%,11.4%,17.5%,10.9%,20.3%,60.4%,4.73%,0.631%,5.66%
CC(C)n1c(/C=C/[C@@H](O)C[C@@H](O)CC(=O)O)c(-c2ccc(F)cc2)c2ccccc21,4.64%,0.671%,6.29%,6.39%,18.7%,10.2%,26.9%,26.2%,0.023%,3.96%
CC[C@@H]1C(=O)OC[C@@H]1Cc1cncn1C,-0.467%,1.71%,-1.24%,-1.88%,0.217%,-0.083%,-2.25%,-1.63%,0.518%,-11.1%
CCCC(CCC)C(=O)O,-0.377% and 2.62%,2.62% and 1.47%,0.168% and 0.662%,-1.7% and -0.864%,1.15% and -1.14%,-4.05% and -2.44%,2.37% and 0.244%,1.52% and 0.0625%,0.818% and -1.61%,0.746% and 0.431%
NCCCC[C@H](N[C@@H](CCc1ccccc1)C(=O)O)C(=O)N1CCC[C@H]1C(=O)O,-0.869%,-1.25%,-0.813%,-0.846%,-1.12%,1.27%,-1.56%,-0.401%,-1.38%,-4.08%
O=C(Oc1ccccc1C(=O)O)c1ccccc1O,-4.53%,-1.4%,0.584%,-2.94%,-1.64%,-6.45%,9.98%,-3.17%,-8.34%,-0.246%
CCOC(=O)[C@H](CCc1ccccc1)N[C@H]1CCCN2CCC[C@@H](C(=O)O)N2C1=O,2.06%,3.84%,3.15%,2.7%,2.78%,1.01%,9.63%,0.443%,4.92%,-0.861%
Clc1ccc(C(Cn2ccnc2)OCc2csc3c(Cl)cccc23)c(Cl)c1 (stereo not given),2.06%,3.55%,1.45%,1.99%,8.8%,6.02%,10.7%,13.8%,1.94%,5.27%
CC1=CC(=O)c2ccccc2C1=O,2.41%,0.293%,3.47%,2.26%,1.01%,2.5%,42.7%,1.4%,4.19%,-2.13%
C[C@@H]1CCN(C(=O)CC#N)C[C@@H]1N(C)c1ncnc2[nH]ccc12,0.671%,-1.72%,0.986%,-0.0672%,1.55%,-3.29%,19.9%,-0.0962%,-2.08%,1.44%
OCCOCCN1CCN(C2=Nc3ccccc3Sc3ccccc32)CC1,0.62%,0.529%,4.12%,1.36%,2.86%,2.19%,0.74%,-0.167%,-0.798%,1.66%

SMILES,growth inhibition (DIPGX29),growth inhibition (DIPGX37),growth inhibition (DIPGX7),growth inhibition (DIPGX9),growth inhibition (HGGX39),growth inhibition (HGGX6),growth inhibition (HNSC),growth inhibition (SUDIPGIV),growth inhibition (SUDIPGVI),growth inhibition (SUDIPGXIII)
Cc1nc2n(c(=O)c1CCN1CCC(c3noc4cc(F)ccc34)CC1)CCCC2O (stereo not given),-0.21%,-0.0675%,0.542%,0.251%,1.52%,-1.12%,23.4%,2.36%,-0.7%,-0.0722%
Cn1c(=O)c2c(ncn2CC2OCCO2)n(C)c1=O,0.735%,3.27%,0.989%,0.338%,4.64%,-0.428%,12.2%,2.59%,1.02%,0.38%
O=C(O)c1cn(C2CC2)c2cc(N3CCNCC3)c(F)cc2c1=O,-1.96%,-2.35%,-2.23%,-1.26%,-1.56%,-1.82%,-1.04%,-1.7%,-2.88%,-1.57%
O=C(O)c1cc(-c2ccccc2)nc2ccccc12,0.382%,2.97%,0.465%,2.04%,1.46%,1.01%,-0.619%,-1.08%,2.54%,0.975%
Cc1cc(NC(=O)C2=C(O)c3ccccc3S(=O)(=O)N2C)no1,-3.22%,-1.66%,-1.69%,-3.17%,-4.59%,-4.04%,7.58%,-5.37%,-10.5%,-0.431%
Nc1nnc(-c2cccc(Cl)c2Cl)c(N)n1,-0.42%,-0.569%,-0.114%,-0.0846%,0.648%,0.473%,0.358%,-1.97%,0.284%,0.73%
N#Cc1c(N(CC(=O)O)CC(=O)O)sc(C(=O)O)c1CC(=O)O,-0.0468%,-1.11%,-0.504%,1.29%,1.34%,-1.45%,27.7%,1.52%,0.043%,-2.77%
O=C(Nc1ccc([N+](=O)[O-])cc1Cl)c1cc(Cl)ccc1O,43.9%,-2.57%,24.1%,2.53%,4.01%,5.02%,7.85%,16.6%,3.13%,61.3%
CC[C@H]1OC(=O)[C@H](C)[C@@H](O[C@H]2C[C@@](C)(OC)[C@@H](O)[C@H](C)O2)[C@H](C)[C@@H](O[C@@H]2O[C@H](C)C[C@H](N(C)C)[C@H]2O)[C@](C)(O)C[C@@H](C)CN(C)[C@H](C)[C@@H](O)[C@]1(C)O,2.6% and 0.58%,0.972% and 0.639%,2.78% and -0.0129%,0.764% and 1.25%,1.94% and 0.554%,0.417% and 2.15%,-0.827% and -1.61%,-0.232% and -0.687%,-6.26% and 1.06%,1.93% and -0.434%
N#C[C@@H]1CCCN1C(=O)CNC12CC3CC(CC(O)(C3)C1)C2,-0.11%,-0.458%,-0.508%,-1%,0.579%,-2.32%,14.2%,0.0993%,-3.27%,-3.49%
CNC(=O)c1ccc(N2C(=S)N(c3ccc(C#N)c(C(F)(F)F)c3)C(=O)C2(C)C)cc1F,0.905%,-0.457%,1.36%,1.43%,6.4%,1.33%,4.97%,1.84%,-1.51%,1.86%
CCOc1nc2cccc(C(=O)O)c2n1Cc1ccc(-c2ccccc2-c2noc(=O)[nH]2)cc1,-0.219%,0.379%,0.841%,0.153%,0.215%,-1.71%,0.888%,-0.526%,1.43%,-1.07%
CN(C)/N=N/c1[nH]cnc1C(N)=O,5.71%,3.55%,2.2%,3.08%,9.03%,7.4%,4.41%,12.8%,2.55%,0.947%
NCCc1c[nH]cn1,-0.622%,0.871%,-1.55%,0.0733%,1.84%,3.55%,-2.23%,0.269%,-0.51%,22.9%
COc1cc2nc(N3CCN(C(=O)C4CCCO4)CC3)nc(N)c2cc1OC (stereo not given),1.51%,-0.298%,0.774%,0.282%,2.19%,-0.97%,28%,2.95%,-1.11%,-3.7%
CCCCC1=NC2(CCCC2)C(=O)N1Cc1ccc(-c2ccccc2-c2nnn[nH]2)cc1,1.91%,3.8%,1.68%,1.47%,3.35%,3.43%,2.66%,-0.0514%,3.23%,0.582%
COc1cc(Nc2c(C#N)cnc3cc(OCCCN4CCN(C)CC4)c(OC)cc23)c(Cl)cc1Cl,8.64%,2.05%,4.98%,6.92%,9.47%,10.9%,41.9%,-1.39%,8.4%,1.71%
Nc1ccc(S(=O)(=O)Nc2nccs2)cc1,-2.53%,-1.47%,-1.25%,-0.733%,-2.1%,-3.04%,5.4%,-1.7%,-2.69%,0.0367%
CCCCCCCCCCCCCCCC[N+](C)(C)C,27.4%,41.6%,34%,22.2%,48.6%,23.6%,59.5%,36.8%,57.8%,18.1%
Nc1c(CC(=O)O)cccc1C(=O)c1ccccc1,-1.69%,-2.54%,-0.79%,-0.667%,-0.264%,-1.13%,-2.43%,-5.49%,-5.35%,1.21%
CN1CC(=O)NC1=N,1.19%,-0.026%,4.55%,2.89%,6.17%,2.06%,10.1%,2.65%,3.88%,1.35%
Cn1nnc2c(C(N)=O)ncn2c1=O,-1.97%,0.303%,-1.33%,-1.07%,-1.58%,-0.426%,9.79%,-4.09%,0.031%,-1.62%
